From the supplement of paper PMC10849652 come the findings set out here.

Common to all, as to assay: log2 fold change, soluble protein after heating vs DMSO (PISA); higher = thermal stabilisation; K562 lysate, 10 uM; active = over 0.2 and 3.5 SD of the protein, either way, in both replicates (recomputed)
Compound in assay [1]: Cc1cn(-c2cc(NC(=O)c3ccc(C)c(Nc4nccc(-c5cccnc5)n4)c3)cc(C(F)(F)F)c2)cn1 [nilotinib]
In a few lines: (§1)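 To prepare the extract, K562 pellets were dounce-homogenised in PBS pH 7.4 with 1 mM MgCl2, giving crude material at 1 mg/mL protein. This was treated with 10 μM compound for 30 min, then heated in aliquots for 3 min over 48°C-58°C before pooling and addition of NP-40 to 0.5% at 4°C. Centrifugation at 21,000xg for 90 min left soluble protein in the supernatant, which TMTpro 16plex LC-MS/MS quantified with equalised channel sums. Results are log-two fold changes in thermal stability compared with solvent controls, from duplicates.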

Compound in assay [2]: Cc1nc(Nc2n[nH]c3c2CN(C(=O)N[C@H](CN(C)C)c2ccccc2)C3(C)C)c2sccc2n1
In a few lines: as §1

Compound in assay [3]: Cc1nc(Nc2ncc(C(=O)Nc3c(C)cccc3Cl)s2)cc(N2CCN(CCO)CC2)n1 [dasatinib]
The method, boiled down:
as §1

Compound in assay [4]: Cc1ncc(-c2ccnc(Nc3ccc(S(C)(=O)=O)cc3)n2)n1C(C)C
In a few lines:
as §1

Compound in assay [5]: Cn1cc(-c2ccc3c(c2)CCN3C(=O)Cc2cccc(C(F)(F)F)c2)c2c(N)ncnc21
In a few lines: as §1

Compound in assay [6]: Cn1cc(CNCC2CCN(c3ncc(C(=O)NO)cn3)CC2)c2ccccc21 [quisinostat]
In a few lines: as §1

Compound in assay [7]: Cn1cncc1[C@@](N)(c1ccc(Cl)cc1)c1ccc2c(c1)c(-c1cccc(Cl)c1)cc(=O)n2C [tipifarnib]
The method, boiled down: as §1

Compound in assay [8]: NC(=O)Nc1cc(-c2cccc(F)c2)sc1C(=O)N[C@H]1CCCNC1
The method, boiled down: as §1

Compound in assay [9]: NC(=O)c1cnc(N[C@@H]2CCCC[C@@H]2N)nc1Nc1cccc(-n2nccn2)c1
In a few lines:
as §1

Compound in assay [10]: NC1(c2ccc(-c3nc4ccn5c(=O)[nH]nc5c4cc3-c3ccccc3)cc2)CCC1
In a few lines:
as §1

Compound in assay [11]: NCC(=O)Nc1ccc(-n2nc(C(F)(F)F)cc2-c2ccc3c(ccc4ccccc43)c2)cc1
The method, boiled down:
as §1

Compound in assay [12]: O=C(CCCCCCC(=O)Nc1ccccc1)NO [vorinostat]
The method, boiled down: as §1

Compound in assay [13]: O=C(O)c1ccc2c(c1)nc(Nc1cccc(Cl)c1)c1ccncc12 [silmitasertib]
In a few lines: as §1

Compound in assay [14]: O=C1NC(=O)C(c2cnc3ccccn23)=C1c1cn2c3c(cc(F)cc13)CN(C(=O)N1CCCCC1)CC2
The method, boiled down:
as §1

Compound in assay [15]: c1cn2cc(-c3ccc4cn[nH]c4c3)nc(Nc3ccc(N4CCOCC4)cc3)c2n1 [entospletinib]
The method, boiled down:
as §1

Targets with a hit are over-represented here; the source holds about 8,800 in all. About 0.5% of all pairs of compound and target were hits. Values without a mark were called inactive.

Sequence of UniProt Q9H1I8 (Q9H1I8 whole entry, looked up): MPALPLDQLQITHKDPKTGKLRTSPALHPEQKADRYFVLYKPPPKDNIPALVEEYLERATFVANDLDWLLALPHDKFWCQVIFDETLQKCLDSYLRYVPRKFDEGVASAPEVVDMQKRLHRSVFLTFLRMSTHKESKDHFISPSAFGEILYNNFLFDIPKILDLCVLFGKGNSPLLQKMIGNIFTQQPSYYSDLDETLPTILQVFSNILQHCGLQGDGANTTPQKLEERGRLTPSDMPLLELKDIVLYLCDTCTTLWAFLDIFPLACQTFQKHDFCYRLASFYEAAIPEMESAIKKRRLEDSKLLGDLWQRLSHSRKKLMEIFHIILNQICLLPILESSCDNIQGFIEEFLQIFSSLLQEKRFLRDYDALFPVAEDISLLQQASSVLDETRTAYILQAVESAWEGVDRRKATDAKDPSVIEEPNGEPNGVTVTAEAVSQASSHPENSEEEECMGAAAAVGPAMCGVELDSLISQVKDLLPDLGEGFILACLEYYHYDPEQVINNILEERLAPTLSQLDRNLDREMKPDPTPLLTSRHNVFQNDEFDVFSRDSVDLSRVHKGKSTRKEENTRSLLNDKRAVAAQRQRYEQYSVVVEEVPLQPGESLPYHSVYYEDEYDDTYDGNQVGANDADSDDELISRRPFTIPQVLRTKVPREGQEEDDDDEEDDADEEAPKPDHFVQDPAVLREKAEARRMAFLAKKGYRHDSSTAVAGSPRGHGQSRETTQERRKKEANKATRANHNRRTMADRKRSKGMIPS
Sequence of UniProt Q16186 (Q16186 whole entry, looked up): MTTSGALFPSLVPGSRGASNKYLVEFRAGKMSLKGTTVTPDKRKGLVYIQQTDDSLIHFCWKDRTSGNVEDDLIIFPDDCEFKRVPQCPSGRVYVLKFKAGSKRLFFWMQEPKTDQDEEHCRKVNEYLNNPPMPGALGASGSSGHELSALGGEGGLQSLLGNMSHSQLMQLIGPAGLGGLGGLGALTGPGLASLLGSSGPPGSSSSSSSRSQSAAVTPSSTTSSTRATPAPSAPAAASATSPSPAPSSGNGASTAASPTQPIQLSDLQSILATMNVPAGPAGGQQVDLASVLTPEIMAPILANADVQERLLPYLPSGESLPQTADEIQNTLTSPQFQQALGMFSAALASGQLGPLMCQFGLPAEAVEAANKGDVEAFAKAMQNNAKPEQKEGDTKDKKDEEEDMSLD
Sequence of UniProt Q5T5U3 (Q5T5U3 whole entry, looked up): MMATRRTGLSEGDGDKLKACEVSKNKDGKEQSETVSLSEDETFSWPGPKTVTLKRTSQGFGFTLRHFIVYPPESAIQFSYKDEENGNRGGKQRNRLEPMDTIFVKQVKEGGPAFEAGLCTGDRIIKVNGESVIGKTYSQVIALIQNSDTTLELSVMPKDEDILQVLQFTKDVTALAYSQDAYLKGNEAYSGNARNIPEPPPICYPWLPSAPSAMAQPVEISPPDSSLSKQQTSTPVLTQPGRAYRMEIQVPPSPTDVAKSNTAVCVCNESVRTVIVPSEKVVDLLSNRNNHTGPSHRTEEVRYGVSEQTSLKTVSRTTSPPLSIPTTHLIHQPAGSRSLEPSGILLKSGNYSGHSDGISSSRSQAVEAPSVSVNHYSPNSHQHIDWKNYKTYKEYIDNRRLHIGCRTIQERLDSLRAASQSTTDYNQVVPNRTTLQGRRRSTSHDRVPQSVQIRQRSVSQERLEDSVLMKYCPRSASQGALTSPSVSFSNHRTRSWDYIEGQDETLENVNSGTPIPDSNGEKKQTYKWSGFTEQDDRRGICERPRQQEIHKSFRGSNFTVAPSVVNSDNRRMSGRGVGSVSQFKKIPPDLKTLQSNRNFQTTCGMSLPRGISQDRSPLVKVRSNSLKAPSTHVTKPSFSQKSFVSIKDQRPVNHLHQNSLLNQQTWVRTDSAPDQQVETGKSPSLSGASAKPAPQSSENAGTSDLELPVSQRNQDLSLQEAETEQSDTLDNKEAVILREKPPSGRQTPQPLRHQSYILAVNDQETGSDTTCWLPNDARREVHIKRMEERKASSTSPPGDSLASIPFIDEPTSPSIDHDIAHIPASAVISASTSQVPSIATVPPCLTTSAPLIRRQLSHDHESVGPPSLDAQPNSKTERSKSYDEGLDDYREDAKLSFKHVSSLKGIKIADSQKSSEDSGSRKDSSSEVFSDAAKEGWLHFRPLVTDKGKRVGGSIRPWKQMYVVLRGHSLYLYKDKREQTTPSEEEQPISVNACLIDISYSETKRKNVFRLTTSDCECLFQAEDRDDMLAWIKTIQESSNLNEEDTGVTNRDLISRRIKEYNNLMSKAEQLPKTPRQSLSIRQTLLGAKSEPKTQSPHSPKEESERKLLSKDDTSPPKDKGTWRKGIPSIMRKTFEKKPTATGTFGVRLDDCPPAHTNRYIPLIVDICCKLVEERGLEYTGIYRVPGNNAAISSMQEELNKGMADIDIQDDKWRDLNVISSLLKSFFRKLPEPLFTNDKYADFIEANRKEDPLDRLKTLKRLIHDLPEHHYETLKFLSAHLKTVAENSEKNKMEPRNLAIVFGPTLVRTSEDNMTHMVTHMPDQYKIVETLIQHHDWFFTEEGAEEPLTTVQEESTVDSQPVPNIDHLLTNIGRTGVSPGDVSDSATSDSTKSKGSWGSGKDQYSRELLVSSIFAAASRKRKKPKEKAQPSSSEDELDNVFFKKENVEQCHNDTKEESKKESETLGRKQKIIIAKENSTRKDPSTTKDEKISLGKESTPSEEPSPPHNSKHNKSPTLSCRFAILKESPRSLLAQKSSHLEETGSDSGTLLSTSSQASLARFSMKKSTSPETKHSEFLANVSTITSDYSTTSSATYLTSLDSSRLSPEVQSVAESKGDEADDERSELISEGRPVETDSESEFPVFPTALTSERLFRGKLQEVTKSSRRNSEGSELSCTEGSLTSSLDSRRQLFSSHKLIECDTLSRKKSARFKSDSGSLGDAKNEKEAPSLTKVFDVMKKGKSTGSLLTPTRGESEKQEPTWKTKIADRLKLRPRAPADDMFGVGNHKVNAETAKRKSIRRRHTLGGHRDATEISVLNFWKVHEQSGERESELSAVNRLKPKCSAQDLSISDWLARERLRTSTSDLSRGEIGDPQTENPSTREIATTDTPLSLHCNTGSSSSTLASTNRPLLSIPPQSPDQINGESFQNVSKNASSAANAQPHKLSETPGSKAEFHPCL
Sequence of UniProt P08758 (P08758 whole entry, looked up): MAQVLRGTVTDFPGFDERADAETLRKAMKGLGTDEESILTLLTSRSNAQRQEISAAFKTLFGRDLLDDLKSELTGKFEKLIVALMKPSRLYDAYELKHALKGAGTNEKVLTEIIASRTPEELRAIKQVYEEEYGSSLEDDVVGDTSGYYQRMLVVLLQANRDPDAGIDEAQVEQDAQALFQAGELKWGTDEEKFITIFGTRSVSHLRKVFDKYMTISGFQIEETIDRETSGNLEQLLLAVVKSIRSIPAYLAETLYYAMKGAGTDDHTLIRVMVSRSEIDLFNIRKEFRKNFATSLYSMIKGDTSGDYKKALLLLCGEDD
Sequence of UniProt Q9UNA0 (Q9UNA0 whole entry, looked up): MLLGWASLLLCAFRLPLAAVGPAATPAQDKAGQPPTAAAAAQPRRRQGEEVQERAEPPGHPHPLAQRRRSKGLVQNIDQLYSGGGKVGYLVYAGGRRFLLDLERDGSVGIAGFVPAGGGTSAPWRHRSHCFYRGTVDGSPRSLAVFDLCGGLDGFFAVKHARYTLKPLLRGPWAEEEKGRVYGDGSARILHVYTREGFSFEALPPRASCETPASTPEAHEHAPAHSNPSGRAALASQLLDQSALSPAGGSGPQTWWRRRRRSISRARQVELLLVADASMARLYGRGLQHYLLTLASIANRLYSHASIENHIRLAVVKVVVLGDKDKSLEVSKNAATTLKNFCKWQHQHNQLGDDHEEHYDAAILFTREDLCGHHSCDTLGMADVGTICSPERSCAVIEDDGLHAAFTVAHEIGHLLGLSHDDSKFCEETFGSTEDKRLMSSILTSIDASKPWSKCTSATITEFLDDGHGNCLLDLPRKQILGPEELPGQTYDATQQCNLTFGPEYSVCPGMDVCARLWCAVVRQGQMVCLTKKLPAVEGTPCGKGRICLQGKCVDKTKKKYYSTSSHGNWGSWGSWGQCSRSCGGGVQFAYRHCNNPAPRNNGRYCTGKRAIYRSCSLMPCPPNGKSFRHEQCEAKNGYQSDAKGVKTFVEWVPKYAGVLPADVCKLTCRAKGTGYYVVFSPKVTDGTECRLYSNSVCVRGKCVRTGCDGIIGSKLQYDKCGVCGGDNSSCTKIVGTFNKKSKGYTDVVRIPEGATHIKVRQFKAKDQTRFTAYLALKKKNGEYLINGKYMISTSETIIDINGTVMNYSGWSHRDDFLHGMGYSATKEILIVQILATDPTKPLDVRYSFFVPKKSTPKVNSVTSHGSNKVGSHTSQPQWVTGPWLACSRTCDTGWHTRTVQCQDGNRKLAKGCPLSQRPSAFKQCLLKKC
Sequence of UniProt O43823 (O43823 whole entry, looked up): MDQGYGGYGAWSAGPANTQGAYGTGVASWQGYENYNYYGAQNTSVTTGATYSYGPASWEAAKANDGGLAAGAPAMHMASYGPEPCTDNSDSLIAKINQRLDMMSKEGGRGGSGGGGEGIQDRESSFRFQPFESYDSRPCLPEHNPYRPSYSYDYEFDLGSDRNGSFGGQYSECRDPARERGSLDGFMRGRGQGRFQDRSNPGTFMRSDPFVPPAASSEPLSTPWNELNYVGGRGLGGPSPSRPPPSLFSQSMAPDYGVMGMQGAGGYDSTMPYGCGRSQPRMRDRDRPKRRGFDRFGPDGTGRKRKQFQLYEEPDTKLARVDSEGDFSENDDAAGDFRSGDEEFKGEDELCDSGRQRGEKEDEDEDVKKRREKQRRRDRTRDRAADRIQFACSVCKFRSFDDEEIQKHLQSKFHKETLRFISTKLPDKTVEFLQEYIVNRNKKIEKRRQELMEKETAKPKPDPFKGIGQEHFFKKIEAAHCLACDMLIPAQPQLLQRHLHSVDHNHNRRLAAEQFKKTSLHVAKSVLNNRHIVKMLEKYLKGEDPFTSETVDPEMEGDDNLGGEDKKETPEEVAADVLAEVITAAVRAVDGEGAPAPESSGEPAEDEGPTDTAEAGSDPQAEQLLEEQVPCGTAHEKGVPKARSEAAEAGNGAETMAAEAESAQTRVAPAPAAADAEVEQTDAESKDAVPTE

With AMD1 (UniProt P17707), the log2 fold change was -0.05 in assay [1]; -0.04 in [2]; -0.031 in assay [3]; -0.001 in assay [4]; 0.055 in assay [5]; -0.145 in assay [6]. The log2 fold change in assay [7] is -0.005; in [8], 0.151; in [9], 0.229; in assay [10], -0.022; in assay [11], 0.071; in assay [12], -0.076. Also, the log2 fold change was 0.062 in assay [13], 0.499 in assay [14] and 0.211 in assay [15].

Turning to ARHGAP21 (UniProt Q5T5U3), the log2 fold change in [1] was -0.017; in [2], -0.014; in assay [3], -0.039; in assay [4], -0.036; in assay [5], 0.017; in [6], -0.06. Also, the log2 fold change was 0.019 in assay [7]; 0.053 in [8]; 0.002 in assay [9]; -0.021 in assay [10]; 0.021 in [11]; -0.364 (active) in assay [12]. The log2 fold change is 0.014 in assay [13], -0.041 in assay [14] and -0.104 in assay [15].

For the target AGL (UniProt P35573), the log2 fold change in assay [1] is -0.024; in assay [2] it was -0.007; in [3], -0.027; in assay [4] it was -0.005; in assay [5], 0.028; in [6] it was -0.016. The log2 fold change in [7] was 0.016; in assay [8] it was 0.038; in assay [9], 0.016; in assay [10] it was -0.007; in [11] it was 0; in assay [12], -0.275 (active). For the same target, the log2 fold change in assay [13] was 0.035; in [14], 0.001; in assay [15] it was -0.018.

Regarding ASCC2 (UniProt Q9H1I8), the log2 fold change in [1] was -0.005; in assay [2] it was -0.029; in [3], -0.01; in assay [4], -0.018; in assay [5], 0.026; in assay [6], -0.06. Also, the log2 fold change was 0.082 in assay [7]; 0.035 in [8]; 0.038 in assay [9]; -0.023 in [10]; -0.008 in [11]; -0.048 in assay [12]. For the same target, the log2 fold change was 0.077 in [13], 0.026 in assay [14] and -0.017 in assay [15].

For AIMP1 isoform 2 (UniProt Q12904), the log2 fold change in assay [1] is -0.013; in assay [2], -0.016; in [3] it was -0.076; in [4], 0.019; in assay [5], 0.023; in assay [6], 0.01. In addition, the log2 fold change in assay [7] was 0.013; in [8], 0.044; in assay [9], -0.011; in assay [10], 0.001; in [11], -0.01; in assay [12], -0.235 (active). For the same target, the figures for the log2 fold change in [13], in [14] and in assay [15] were 0.02, 0.007 and 0.02, respectively.

As for AKAP8 (UniProt O43823), the log2 fold change in assay [1] was -0.3 (active); in assay [2] it was 0.039; in assay [3], 0.01; in assay [4], -0.001; in assay [5], 0.006; in assay [6] it was -0.075. In addition, the log2 fold change is 0.025 in assay [7]; 0.084 in assay [8]; 0.022 in assay [9]; 0.059 in assay [10]; 0.047 in assay [11]; -0.095 in assay [12]. Moreover, the figures for the log2 fold change in assay [13], in [14] and in [15] were 0.019, 0.023 and -0.046, respectively.

Take ALDH1B1 (UniProt P30837): the log2 fold change in assay [1] is 0.096; in assay [2], -0.015; in [3] it was -0.022; in [4] it was 0.013; in assay [5], 0.034; in [6] it was 0.118. The log2 fold change was 0.05 in [7]; 0.046 in [8]; 0.011 in assay [9]; 0.003 in [10]; 0.027 in [11]; 1.15 (active) in [12]. In addition, the log2 fold change in assay [13] is -0.051; in assay [14], -0.022; in assay [15], 0.033.

On to ADRM1 (UniProt Q16186), for which the log2 fold change in [1] is 0.002; in [2], -0.006; in [3], -0.063; in [4], 0.015; in [5], -0.003; in [6], -0.102. The log2 fold change in assay [7] was -0.017; in [8], 0.011; in [9] it was 0.008; in [10] it was -0.003; in assay [11], 0.051; in [12], -0.231 (active). Also, the log2 fold change in [13] was -0.027; in [14] it was -0.04; in [15], -0.002.

With ANXA5 (UniProt P08758), the log2 fold change in assay [1] was 0.031; in assay [2], -0.008; in assay [3] it was -0.009; in assay [4], -0.067; in [5] it was 0.022; in assay [6], 0.111. In addition, the log2 fold change in assay [7] was 0.019; in assay [8] it was 0.018; in assay [9] it was 0.01; in assay [10] it was 0.012; in assay [11], -0.008; in assay [12], 0.056. For the same target, the values for the log2 fold change in assay [13], in [14] and in assay [15] were 0.021, -0.017 and 0.006, respectively.

Consider ADAMTS5 (UniProt Q9UNA0), for which the log2 fold change in [1] was 0.003; in assay [2], -0.062; in [3] it was -0.01; in assay [4], -0.011; in [5], 0.014; in [6], -0.222. The log2 fold change is -0.041 in [7]; 0.016 in [8]; 0.031 in assay [9]; -0.083 in assay [10]; 0.137 in assay [11]; 0.028 in assay [12]. Besides, the log2 fold change in assay [13] was -0.065; in [14], 0.062; in assay [15], -0.125.
